According to the supplement of paper PMC10849652:
The full data set covers some 8,800 targets. This sample favours those with a hit. About 0.5% of all pairs of compound and target were hits. A number with no mark means an inactive call.

What was measured:
Assay in all cases: log2 fold change, soluble protein after heating vs DMSO (PISA); higher = thermal stabilisation; K562 lysate, 10 uM; active = over 0.2 and 3.5 SD of the protein, either way, in both replicates (recomputed)
erlotinib = compound: C#Cc1cccc(Nc2ncnc3cc(OCCOC)c(OCCOC)cc23)c1 [erlotinib]
Summary of the method: (§1)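 Pellets of K562 cells were dounce-homogenised in PBS pH 7.4 with 1 mM MgCl2, and the crude extract was held at 1 mg/mL protein for a 30 min treatment with 10 μM compound. Aliquots were heated for 3 min over 48°C-58°C and pooled before NP-40 was added to 0.5% at 4°C. The supernatant from 21,000xg for 90 min was quantified by TMTpro 16plex LC-MS/MS with channel sums equalised. Values are reported from duplicates as log-two fold change in thermal stability relative to solvent controls.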

[1] = compound: C/C(=N\NC(=O)C1=CC(=CC=C1)S(=O)(=O)N2CCOCC2)/C3=C(C=CC(=C3)Cl)O
Summary of the method: as §1

[2] = compound: C1=CC(=CC=C1C2=NC3=C(N2)C=C(C=C3)C(=O)N)OC4=CC=C(C=C4)Cl
Summary of the method: as §1

[3] = compound: C1=CC2=C(C=CC(=C2)/C=C\3/C(=O)NC(=NCC4=CC=CS4)S3)N=C1
Summary of the method: as §1

[4] = compound: C1=CC2=NC=CN=C2C=C1/C=C/3\C(=O)NC(=O)S3
Summary of the method: as §1

[5] = compound: C1=CC=C(C=C1)C2=NC(=C(N2)C3=CC=NC=C3)C4=CC(=C(C=C4)Cl)O
Summary of the method: as §1

[6] = compound: C1=CC=C2C(=C1)C3=NNC4=CC=CC(=C43)C2=O
Summary of the method: as §1

[7] = compound: C1CCN(C1)C(=O)NC2=CC=CC(=C2)NC3=NC=C(C(=N3)NCCC4=CN=CN4)Br
Summary of the method: as §1

[8] = compound: C1CN(CCC1(CC2=CC=C(C=C2)Cl)N)C3=NC=NC4=C3C=CN4
Summary of the method: as §1

IRAK-1-4 Inhibitor I = compound: C1COCCN1CCN2C3=CC=CC=C3N=C2NC(=O)C4=CC(=CC=C4)[N+](=O)[O-] [IRAK-1-4 Inhibitor I]
Summary of the method: as §1

ibrutinib = compound: C=CC(=O)N1CCC[C@@H](n2nc(-c3ccc(Oc4ccccc4)cc3)c3c(N)ncnc32)C1 [ibrutinib]
Summary of the method: as §1

[9] = compound: CC(=O)c1cnc2ccc(-c3cc(Cl)c(O)c(Cl)c3)nc2c1N[C@H]1CC[C@H](CN(C)C)CC1
Summary of the method: as §1

ralimetinib = compound: CC(C)(C)Cn1c(N)nc2ccc(-c3[nH]c(C(C)(C)C)nc3-c3ccc(F)cc3)nc21 [ralimetinib]
Summary of the method: as §1

[10] = compound: CC(C)(O)CC(=O)NCCn1ccc2ncnc(Nc3ccc(Oc4cccc(C(F)(F)F)c4)c(Cl)c3)c21
Summary of the method: as §1

[11] = compound: CC(C)C1=C2N=C(C=C(N2N=C1)NCC3=CC=CC=C3)NCCCCCCN
Summary of the method: as §1

[12] = compound: CC1=C(C(CC(=O)N1)C2=CC=C(C=C2)C(F)(F)F)C(=O)NC3=C(C=C4C(=C3)C=NN4)F
Summary of the method: as §1

[13] = compound: CC1=C(C2=C(C=C1)C(=O)C3=CC=CC=C3N2CCCN)C
Summary of the method: as §1

[14] = compound: CC1=C(C=C(C=C1)NC(=O)C2=CC(=CC=C2)C(C)(C)C#N)NC3=CC4=C(C=C3)N=CN(C4=O)C
Summary of the method: as §1

[15] = compound: CC1=C(C=C(C=C1)NC(=O)C2=CC(=CC=C2)N(C)C)NC(=O)C3=CC=C(C=C3)O
Summary of the method: as §1

[16] = compound: CC1=CC=C(C=C1)SC2=C3C=C(SC3=CN=C2)C(=O)N
Summary of the method: as §1

Sequence of UniProt O60762 (O60762 whole entry, looked up): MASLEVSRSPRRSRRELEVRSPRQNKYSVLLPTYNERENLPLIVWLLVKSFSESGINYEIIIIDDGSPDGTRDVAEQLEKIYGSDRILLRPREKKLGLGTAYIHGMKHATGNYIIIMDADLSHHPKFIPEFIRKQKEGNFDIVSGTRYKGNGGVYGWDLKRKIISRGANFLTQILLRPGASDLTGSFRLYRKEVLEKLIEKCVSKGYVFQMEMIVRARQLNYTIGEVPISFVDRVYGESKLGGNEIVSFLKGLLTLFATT
Sequence of UniProt Q6PJW8 (Q6PJW8 whole entry, looked up): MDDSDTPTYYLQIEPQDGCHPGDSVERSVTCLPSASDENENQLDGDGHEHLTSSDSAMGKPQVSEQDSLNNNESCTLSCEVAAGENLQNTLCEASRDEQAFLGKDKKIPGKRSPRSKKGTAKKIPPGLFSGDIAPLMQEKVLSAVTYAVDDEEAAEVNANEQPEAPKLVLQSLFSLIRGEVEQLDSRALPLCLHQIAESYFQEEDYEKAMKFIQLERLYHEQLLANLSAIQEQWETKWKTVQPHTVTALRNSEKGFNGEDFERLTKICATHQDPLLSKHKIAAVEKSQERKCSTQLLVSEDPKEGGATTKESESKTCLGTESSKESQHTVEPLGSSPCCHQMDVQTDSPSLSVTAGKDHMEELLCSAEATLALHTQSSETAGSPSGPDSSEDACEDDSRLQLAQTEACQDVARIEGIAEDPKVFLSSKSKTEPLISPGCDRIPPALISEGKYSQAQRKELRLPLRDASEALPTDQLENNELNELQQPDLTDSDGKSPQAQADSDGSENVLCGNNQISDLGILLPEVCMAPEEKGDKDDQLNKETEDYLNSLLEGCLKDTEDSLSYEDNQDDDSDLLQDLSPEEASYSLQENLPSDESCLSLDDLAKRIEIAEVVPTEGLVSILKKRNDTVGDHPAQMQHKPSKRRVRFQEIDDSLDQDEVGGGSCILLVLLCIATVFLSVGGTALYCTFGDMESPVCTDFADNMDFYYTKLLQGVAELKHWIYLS
Sequence of UniProt Q8NI60 (Q8NI60 whole entry, looked up): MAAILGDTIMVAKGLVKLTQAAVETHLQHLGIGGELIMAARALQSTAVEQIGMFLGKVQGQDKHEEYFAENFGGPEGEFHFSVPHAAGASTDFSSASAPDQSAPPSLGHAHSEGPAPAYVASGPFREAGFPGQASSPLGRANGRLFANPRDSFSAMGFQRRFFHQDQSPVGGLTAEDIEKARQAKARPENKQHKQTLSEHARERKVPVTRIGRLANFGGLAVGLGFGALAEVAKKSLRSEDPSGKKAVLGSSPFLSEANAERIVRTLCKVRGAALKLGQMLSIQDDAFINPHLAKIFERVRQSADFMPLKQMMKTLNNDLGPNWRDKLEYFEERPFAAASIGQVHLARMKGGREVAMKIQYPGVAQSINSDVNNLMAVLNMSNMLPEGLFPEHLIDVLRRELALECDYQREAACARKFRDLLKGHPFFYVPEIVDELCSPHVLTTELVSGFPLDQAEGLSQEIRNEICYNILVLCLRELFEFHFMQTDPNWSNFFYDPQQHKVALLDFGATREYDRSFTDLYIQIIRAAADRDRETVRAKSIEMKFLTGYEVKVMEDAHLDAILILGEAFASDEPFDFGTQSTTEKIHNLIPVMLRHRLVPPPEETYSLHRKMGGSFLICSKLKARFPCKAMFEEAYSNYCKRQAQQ
Sequence of UniProt P33240 (P33240 whole entry, looked up): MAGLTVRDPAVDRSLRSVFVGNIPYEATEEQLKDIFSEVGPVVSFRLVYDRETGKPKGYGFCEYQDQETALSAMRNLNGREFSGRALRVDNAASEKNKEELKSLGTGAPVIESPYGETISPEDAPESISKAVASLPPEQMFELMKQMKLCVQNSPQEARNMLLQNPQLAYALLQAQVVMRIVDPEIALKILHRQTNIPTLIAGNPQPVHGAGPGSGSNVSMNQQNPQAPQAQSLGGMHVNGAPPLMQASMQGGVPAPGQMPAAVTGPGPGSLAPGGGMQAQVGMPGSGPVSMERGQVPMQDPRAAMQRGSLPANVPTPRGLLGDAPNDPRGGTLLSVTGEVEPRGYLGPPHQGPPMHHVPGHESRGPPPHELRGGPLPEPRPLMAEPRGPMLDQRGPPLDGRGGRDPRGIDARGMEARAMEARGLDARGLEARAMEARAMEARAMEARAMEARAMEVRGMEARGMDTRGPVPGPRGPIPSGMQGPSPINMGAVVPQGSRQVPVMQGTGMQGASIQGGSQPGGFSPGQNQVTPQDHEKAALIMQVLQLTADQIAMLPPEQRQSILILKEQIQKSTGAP
Sequence of UniProt P39880 (P39880 whole entry, looked up): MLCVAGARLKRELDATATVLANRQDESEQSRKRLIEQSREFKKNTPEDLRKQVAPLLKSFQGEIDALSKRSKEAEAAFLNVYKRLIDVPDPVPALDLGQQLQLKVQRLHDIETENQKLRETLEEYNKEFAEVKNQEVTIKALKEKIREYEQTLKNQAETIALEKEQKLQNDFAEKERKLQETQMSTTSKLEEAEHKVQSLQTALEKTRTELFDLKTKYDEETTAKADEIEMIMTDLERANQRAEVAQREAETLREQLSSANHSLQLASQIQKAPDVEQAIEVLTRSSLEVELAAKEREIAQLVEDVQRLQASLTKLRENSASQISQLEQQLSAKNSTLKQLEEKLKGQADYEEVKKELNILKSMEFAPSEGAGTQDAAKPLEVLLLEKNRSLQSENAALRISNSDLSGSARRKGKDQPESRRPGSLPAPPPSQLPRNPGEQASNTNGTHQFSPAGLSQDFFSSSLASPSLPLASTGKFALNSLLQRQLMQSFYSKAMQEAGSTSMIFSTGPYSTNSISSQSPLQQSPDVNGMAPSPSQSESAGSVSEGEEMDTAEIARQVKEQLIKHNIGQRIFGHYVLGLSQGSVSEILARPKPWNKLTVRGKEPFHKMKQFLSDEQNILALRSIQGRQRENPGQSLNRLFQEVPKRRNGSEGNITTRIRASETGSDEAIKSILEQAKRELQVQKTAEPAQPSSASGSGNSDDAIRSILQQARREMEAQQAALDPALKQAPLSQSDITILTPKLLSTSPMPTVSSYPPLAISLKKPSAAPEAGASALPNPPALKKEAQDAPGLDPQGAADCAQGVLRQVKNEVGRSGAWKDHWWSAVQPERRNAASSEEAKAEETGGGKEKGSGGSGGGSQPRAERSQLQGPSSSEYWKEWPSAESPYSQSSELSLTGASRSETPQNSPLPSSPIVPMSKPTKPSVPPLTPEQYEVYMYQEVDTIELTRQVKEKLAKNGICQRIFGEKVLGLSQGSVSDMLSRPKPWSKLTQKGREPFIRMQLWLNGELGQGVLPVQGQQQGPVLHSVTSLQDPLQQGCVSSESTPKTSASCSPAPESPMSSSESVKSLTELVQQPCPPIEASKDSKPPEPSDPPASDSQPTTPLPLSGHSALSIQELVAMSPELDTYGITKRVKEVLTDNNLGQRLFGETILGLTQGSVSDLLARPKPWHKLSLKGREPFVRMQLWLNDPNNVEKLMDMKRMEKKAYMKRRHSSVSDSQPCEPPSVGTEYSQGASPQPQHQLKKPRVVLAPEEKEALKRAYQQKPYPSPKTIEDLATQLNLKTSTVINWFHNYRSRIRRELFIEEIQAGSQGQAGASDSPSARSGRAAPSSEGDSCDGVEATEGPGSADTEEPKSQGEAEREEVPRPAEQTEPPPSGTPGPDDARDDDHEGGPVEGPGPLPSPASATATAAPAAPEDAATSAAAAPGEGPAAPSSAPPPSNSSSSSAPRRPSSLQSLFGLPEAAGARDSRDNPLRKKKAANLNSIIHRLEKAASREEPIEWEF
Sequence of UniProt P19784 (P19784 whole entry, looked up): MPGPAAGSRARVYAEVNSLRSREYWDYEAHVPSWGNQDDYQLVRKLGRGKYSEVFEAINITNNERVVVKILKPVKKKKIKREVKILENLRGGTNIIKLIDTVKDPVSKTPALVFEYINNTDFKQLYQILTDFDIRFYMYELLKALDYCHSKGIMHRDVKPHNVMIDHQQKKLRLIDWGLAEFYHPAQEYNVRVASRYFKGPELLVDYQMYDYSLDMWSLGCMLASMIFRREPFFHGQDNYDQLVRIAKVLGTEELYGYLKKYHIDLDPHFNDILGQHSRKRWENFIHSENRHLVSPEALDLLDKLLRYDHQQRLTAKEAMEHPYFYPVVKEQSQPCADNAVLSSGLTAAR
Sequence of UniProt Q9UHD1 (Q9UHD1 whole entry, looked up): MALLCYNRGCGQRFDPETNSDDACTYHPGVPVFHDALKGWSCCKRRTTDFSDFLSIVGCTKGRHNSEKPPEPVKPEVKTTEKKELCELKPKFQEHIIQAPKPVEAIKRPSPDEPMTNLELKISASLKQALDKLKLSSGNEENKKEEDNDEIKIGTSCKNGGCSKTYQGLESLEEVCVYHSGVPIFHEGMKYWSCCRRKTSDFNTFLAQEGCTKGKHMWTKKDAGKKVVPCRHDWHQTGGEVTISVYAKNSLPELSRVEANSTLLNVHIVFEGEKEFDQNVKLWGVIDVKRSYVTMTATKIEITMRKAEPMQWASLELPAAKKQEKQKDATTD
Sequence of UniProt Q5RI15 (Q5RI15 whole entry, looked up): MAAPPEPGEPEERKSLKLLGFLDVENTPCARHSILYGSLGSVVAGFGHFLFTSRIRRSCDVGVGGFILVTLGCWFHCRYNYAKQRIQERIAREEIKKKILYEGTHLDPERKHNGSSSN
Sequence of UniProt O76075 (O76075 whole entry, looked up): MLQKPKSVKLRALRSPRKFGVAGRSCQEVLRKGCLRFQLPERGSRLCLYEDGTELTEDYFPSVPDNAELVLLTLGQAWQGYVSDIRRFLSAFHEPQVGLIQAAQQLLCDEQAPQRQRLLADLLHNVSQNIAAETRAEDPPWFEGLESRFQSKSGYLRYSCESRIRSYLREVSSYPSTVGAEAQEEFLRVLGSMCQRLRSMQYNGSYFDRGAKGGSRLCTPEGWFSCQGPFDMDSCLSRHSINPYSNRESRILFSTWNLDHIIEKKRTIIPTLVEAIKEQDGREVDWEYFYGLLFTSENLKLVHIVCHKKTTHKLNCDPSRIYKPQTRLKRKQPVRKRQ

Target	log2 fold change (erlotinib)	log2 fold change [1]	log2 fold change [2]	log2 fold change [3]	log2 fold change [4]	log2 fold change [5]	log2 fold change [6]	log2 fold change [7]	log2 fold change [8]	log2 fold change (IRAK-1-4 Inhibitor I)	log2 fold change (ibrutinib)	log2 fold change [9]	log2 fold change (ralimetinib)	log2 fold change [10]	log2 fold change [11]	log2 fold change [12]	log2 fold change [13]	log2 fold change [14]	log2 fold change [15]	log2 fold change [16]
DPM1 (UniProt O60762)	-0.009	-0.039	-0.036	0.056	-0.015	-0.007	0.041	-0.022	-0.014	-0.008	-0.016	-0.018	-0.025	-0.027	-0.009	0.033	0.015	0.006	0.014	0.023
CHORDC1 (UniProt Q9UHD1)	0.015	0.007	0.017	0.001	0.004	0.002	0.005	-0.007	0.015	-0.016	-0.002	0.004	-0.009	-0.001	-0.032	-0.009	0.001	0.023	0.033	0.006
CTNNBL1 (UniProt Q8WYA6)	0.023	0.052	0.023	0.018	0.015	0.103	-0.033	-0.042	-0.033	0.088	0	0.047	-0.095	-0.169	0.017	-0.051	-0.04	0.015	0.056	0.01
DLG3 isoform 2 (UniProt Q92796)	-0.048	-0.085	0.073	0.002	-0.046	-0.012	-0.013	0.019	-0.001	-0.056	0.034	0.009	0.124	0.042	-0.005	0.055	-0.009	-0.023	-0.033	0.024
CIP2A (UniProt Q8TCG1)	0.057	0.18	-0.086	0.034	-0.019	0.019	-0.11	-0.002	0.02	0.007	0.022	0.001	0.052	-0.046	-0.03	0.009	0.003	0	0.059	-0.033
COQ8A (UniProt Q8NI60)	0.154	0.014	-0.057	0.008	-0.083	0.029	0.105	-0.01	0.007	-0.034	-0.061	0.611 (active)	0.143	0.115	-0.009	-0.139	-0.074	-0.04	0	-0.068
CUX1 isoform 3 (UniProt P39880)	-0.015	-0.017	-0.007	0.03	-0.049	-0.039	0.003	-0.004	0.07	0.014	0.073	0.002	0.003	-0.061	0.017	-0.022	0.003	-0.051	0.012	0.005
CNST (UniProt Q6PJW8)	0.044	-0.013	0.05	0.01	-0.004	0.007	-0.054	-0.022	0.036	0.023	0	0.006	0.031	0.022	0.012	0.176	-0.01	-0.035	0.006	-0.002
CSNK2A2 (UniProt P19784)	0	-0.209	-0.015	0.383	0.699 (active)	0.032	0.375	0.277	0.024	0.022	-0.015	0.666 (active)	0.012	-0.014	-0.01	-0.046	0.185	-0.017	0.003	0
DHFR (UniProt P00374)	0.031	0.046	-0.023	-0.019	0.045	0.025	-0.01	0.034	0.019	-0.055	-0.013	0.155	-0.058	0.016	0.024	-0.018	-0.013	-0.029	0.025	0.033
DDX20 (UniProt Q9UHI6)	0.021	0.048	-0.054	-0.029	-0.005	0.007	0.022	0.032	0.042	-0.015	-0.01	0.017	0.029	-0.029	-0.03	-0.011	0.004	-0.006	0.044	0.01
CSTF2 (UniProt P33240)	-0.036	-0.002	0.048	-0.048	0.044	0.011	-0.04	0.002	0	0.053	0.244 (active)	-0.001	0.025	-0.033	-0.022	-0.033	-0.02	-0.011	0.052	0.011
CHEK1 (UniProt O14757)	-0.048	-0.057	0	0.27 (active)	0.008	0.023	0.06	-0.108	0.02	-0.011	0.019	0.104	0.032	-0.004	-0.003	0.004	0.011	0.026	-0.005	-0.024
COX20 isoform 2 (UniProt Q5RI15)	0.022	0.004	-0.018	-0.001	-0.129	0.016	-0.036	-0.09	0.034	0.048	0.28	0.017	0.084	0.032	-0.003	-0.007	-0.04	0.003	0.001	-0.023
DFFB (UniProt O76075)	-0.055	0.062	0.071	0.048	0.084	0.047	0	0.013	-0.019	0.008	0.076	-0.01	0.054	-0.068	-0.027	0.044	0.08	0.033	-0.07	-0.039
CSDE1 isoform 4 (UniProt O75534)	-0.025	0.009	-0.035	0.001	-0.023	-0.021	-0.002	0.016	-0.001	-0.017	-0.007	-0.003	0.017	0.03	0.003	-0.013	0.004	-0.022	0.012	0.009
